An excerpt weighted towards active compounds, which were near 4.2% of everything screened.
GDH-TPI counter: counter-screen for M. tuberculosis FBA inhibitors: GDH-TPI coupled enzymes. inhibition, % at 4.8 µM. 360,000 tested, 1.2% active. GDH-TPI coupled enzyme counterscreen, NADH absorbance. AID 588335; in the data active means inhibition above about 30%;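 further: 0% = DMSO wells and 100% = wells lacking the enzyme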
FBA Mtb inh: Mtb fructose-bisphosphate aldolase inhibition; P9WQA3; purified M. tuberculosis FBA, fluorescence read-out; inhibition, % at 1 µM; 360,000 tested, 2.3% active; AID 588726; in the data active means inhibition above about 27%;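 further: 0% = vehicle and 100% = reference inhibitor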
Target sequence (P9WQA3 whole entry, looked up): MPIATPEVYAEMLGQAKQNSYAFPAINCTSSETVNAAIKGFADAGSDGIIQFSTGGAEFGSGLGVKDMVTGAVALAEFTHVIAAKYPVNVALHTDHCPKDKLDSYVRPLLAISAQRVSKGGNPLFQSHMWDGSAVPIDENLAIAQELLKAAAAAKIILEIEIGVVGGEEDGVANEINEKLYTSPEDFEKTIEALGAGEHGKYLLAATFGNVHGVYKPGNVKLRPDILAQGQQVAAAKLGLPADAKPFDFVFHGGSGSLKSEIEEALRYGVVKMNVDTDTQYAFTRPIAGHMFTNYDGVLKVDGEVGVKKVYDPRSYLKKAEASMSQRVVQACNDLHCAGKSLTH
PrPC TRFRET: cell surface PrPC inhibition, primary TR-FRET screen | P04156 | TR-FRET read-out | inhibition, % at 13.8 µM | 370,000 tested, 0.43% active | AID 720596; in the data active means inhibition above about 24%; further: 0% = median of the test wells and 100% = reference compound wells
BJeLR viability: kills HRASV12-expressing BJeLR cells; 300,000 tested, 0.17% active; AID 1554; inhibition, % (no concentration beside the values); BJeLR (HRASV12) viability, CellTiter-Glo ATP luminescence, 48 h; in the data active means inhibition above about 50%
RecA intein inh: blocks M. tuberculosis RecA intein splicing; inhibition, % (concentration not given with the values); cell-free RecA intein splicing, fluorescence; P9WHJ3; 290,000 tested, 0.75% active; in the data active means inhibition above about 30%;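 further: 0% = vehicle wells and 100% = reference inhibitor control wells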
Starred values were filed as active, the others as inactive; nt = no result given; + = active, no number.

SMILES	GDH-TPI counter	FBA Mtb inh	PrPC TRFRET	BJeLR viability	RecA intein inh
C[C@@H]1CN([C@@H](C)CO)C(=O)CCCn2cc(nn2)CO[C@H]1CN(C)C(=O)NC1CCCCC1	nt	nt	-4	nt	nt
CN(C1=C(NC(=O)c2ccc(Cl)cc2)C(=O)c2ccccc2C1=O)c1ccccc1	12	-1	-12	-8	43*
CCn1c(=O)n(CC(=O)N2CCN(C(C)=O)CC2)c(=O)c2ccccc21	nt	nt	0	nt	nt
CC(C)C(NC(=O)CN1C(=O)c2cccc3cccc1c23)C(C)C	36*	2	-14	-1	-17
COc1ccc(-c2cc(C(=O)N3CCCCC3)c3ccccc3n2)cc1	12	128*	7	0	3
Cc1ccc(C(=O)N/N=C/c2ccc(-c3ccccc3[N+](=O)[O-])o2)cn1	24	2	-10	2	61*
CN1CCc2c(sc3c2C(=O)NC(c2ccccc2)N3)C1 (centres undefined)	9	25	-8	3	-29
COC(=O)C1=CN(C2CC2)C=C(C(=O)OC)C1c1ccc(C(F)(F)F)cc1	-1	25	5	9	-44
N#Cc1nc(-c2ccco2)oc1NCCN1CCOCC1	7	26	0	-1	1
Cc1nn(-c2ccccc2)c2sc(C(=O)NC3CCCCCCC3)cc12	nt	nt	-8	nt	nt
CCCCn1cnc2c(c(-c3ccccc3)c(-c3ccccc3)n2Cc2ccco2)c1=N	4	2	-11	62*	28
C=CCn1c(SCC(=O)OC(C)C)nnc1-c1ccc(C)cc1	nt	nt	-3	nt	nt
Cc1cccnc1NC(=S)NC(=O)/C=C/c1ccco1	16	0	0	-1	-6
Cc1ccc2nc(-c3ccc(NS(=O)(=O)c4ccc(F)cc4)cc3)sc2c1	37*	+	8	-1	10
N#C/C(=C/c1ccc(CNS(=O)(=O)c2ccccc2)o1)C(N)=O	37*	-1	-19	1	3
Cc1ccc(-c2nc(C(=O)NCCCN(C)C)cc3c2[nH]c2ccccc23)cc1	9	28*	-5	0	2
O=C(Nc1ccc(-c2nc3ccccc3o2)cc1)c1ccc2c(c1)OCO2	36*	1	-5	-1	-2
Cc1ccc(S(=O)(=O)N2CCCC(C(=O)NCc3ccco3)C2)cc1 (centres undefined)	nt	nt	12	nt	nt
O=C(c1ccc(Cl)cc1)C1CCN(c2ncnc3sccc23)CC1	nt	nt	12	nt	nt
NC(=O)c1sc2cc(C(F)(F)F)cnc2c1-c1cccs1	9	5	-5	-7	-7
Clc1ccccc1NN=Cc1ccccn1	47*	-1	4	nt	nt
CC(=O)c1ccc(-c2cc(C(C)=O)c3n(c2=O)CCC3)cc1	nt	nt	-2	nt	nt
O=c1c2ccccc2nc(N/N=C/c2ccc(O)cc2)n1O	32*	5	-11	3	-7
CCOP(=O)(OCC)c1nc(-c2cccc3ccccc23)oc1NCc1ccccc1	10	+	-8	6	nt
COCCNC(=S)Nc1ccc2nc(N3CCCC3)cc(C)c2c1	17	5	-2	6	-12
SMILES	GDH-TPI counter	FBA Mtb inh	PrPC TRFRET	BJeLR viability	RecA intein inh
CC(C)CNC(=O)OCc1cn(Cc2ccc(F)c(F)c2)nn1	nt	nt	5	nt	nt
CCOC(=O)[C@@]12CCCC=C1N(CCc1ccc(Cl)cc1)C(=O)[C@H]2CC(=O)NCc1cccc(C(F)(F)F)c1	nt	nt	2	nt	nt
CCC(C)[C@@H](C(=O)OC)N(Cc1cn(Cc2ccccc2)nn1)S(=O)(=O)c1ccccc1Br (some centres undefined)	nt	nt	17	nt	nt
COc1ccc(S(=O)(=O)NCc2cn3c(C)csc3n2)cc1F	-3	-5	0	1	4
CCOC(=O)c1ccc(-c2c(-c3ccccc3OC)oc3ccccc23)cc1F	15	28*	3	nt	nt
COc1cc2cc(C(=O)N/N=C/c3ccccc3Cl)[nH]c2cc1OC	47*	3	-3	1	-2
COC(=O)C1=C(C)N(Cc2cccc(C(F)(F)F)c2)C(=NCc2ccc3c(c2)OCO3)NC1c1ccc(F)cc1 (centres undefined)	nt	nt	-11	nt	nt
CCOc1ccc(/C=C/C(=O)N2CCOCC2)cc1OC	32*	6	-6	-8	4
N#Cc1c(N)n(-c2ccc(C(=O)O)cc2)c2nc3ccccc3nc12	20	+	-18	2	-247
COc1cc2cc(C(=O)N/N=C/c3ccc(F)cc3)[nH]c2cc1OC	46*	0	0	6	-3
O=C(C[n+]1cccc2ccccc21)c1ccc(Cl)cc1	10	125*	-28	1	1
O=C(O)COc1c(-c2ccc(Cl)cc2)oc2ccccc2c1=O	8	7	-1	0	-3
COc1ccc(-c2cc3nc[nH]c(=O)c3s2)cc1	31*	+	-5	0	1
CC1(C)CC(CCNC(=O)CCl)(c2ccccc2)CCO1 (centres undefined)	8	-2	-7	8	32*
COC(=O)[C@]12C[C@H](CC(=O)N3CCC(c4ccccc4)CC3)C(=O)N(CCC3=CCCCC3)C1=C[C@H](COCc1ccccc1)O[C@@H]2C	nt	nt	3	nt	nt
COCC(C)NC(=O)c1cc2cc(OC)ccc2[nH]1 (centres undefined)	4	46*	7	0	3
CCOc1cc(/C=N/N=C(/N)c2nonc2N)cc(Br)c1OCc1ccc(Cl)cc1	32*	1	6	-9	0
NS(=O)(=O)c1ccc(Cc2ncc(C(F)(F)F)cc2Cl)s1	-3	1	5	-3	2
Cn1c(=O)c2cc(NC(=O)NCCc3ccccc3)ccc2n1Cc1ccccc1	-4	127*	2	nt	nt
CCOc1ccc(-c2nc(CSCC(=O)NC3CCC3)c(C)o2)cc1	nt	nt	4	nt	nt
CCOc1ncccc1C(=O)OCC(=O)N1CCN(S(=O)(=O)c2ccc(Cl)cc2)CC1	-5	-3	1	1	-3
Cc1cc(C)c(C)c(S(=O)(=O)ON2C(=O)c3ccccc3C2=O)c1C	2	35*	4	-1	nt
COc1cccc(CNC(=O)c2cccc(Br)c2)c1	8	0	-3	-5	0
O=Cc1ccc(O)c2ncccc12	9	2	nt	64*	-15
C=CCNC(=O)CSc1nc2sc3c(c2c(=O)n1CCCOC)CCC3	35*	11	-2	-4	0
SMILES	GDH-TPI counter	FBA Mtb inh	PrPC TRFRET	BJeLR viability	RecA intein inh
COc1ccc2cc(/C(C)=N/NC(=O)C3CC3)ccc2c1	2	+	5	8	0
N#C/C(=C\c1ccc(O)c(O)c1)C(=O)c1ccc(O)c(O)c1	46*	-7	3	nt	nt
CCCNc1oc(-c2cccc3ccccc23)nc1C#N	20	148*	-5	0	nt
COc1ccc(CN2C/C(=C/c3ccc(C)cc3)N3C(=O)C[C@@H](c4ccccc4)N=C23)c(OC)c1	nt	nt	-6	nt	nt
CC(C)(C)CSc1nnc(-c2cccnc2)n1Cc1ccccc1	nt	nt	0	nt	nt
COc1ccc2cc(C(=O)NCc3ccco3)c(=Nc3ccc(C(=O)O)cc3)oc2c1	25	14	-10	-7	5
Cc1ccsc1C(=O)OCC(=O)c1cc(C)n(C)c1C	2	114*	4	nt	nt
CCOC(=O)/C(C#N)=C1/C=CN(c2ccc(C)cc2)C=N1	43*	-6	-31	1	0
